IL-1B inflam inh – blocks inflammasome-driven IL-1 beta release. THP-1 LPS/ATP IL-1B secretion, AlphaLISA, 16 h; active compounds read low. activity change, % at 57.5 µM. actives 4.7% (n = 360,000). AID 743279; in the data active means activity change below about -50%; inconclusive means mostly about -30% to -49%
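THP-1 cells pretreated 1 hr with compounds (up to 57.5 uM final), then stimulated with LPS (250 ng/mL final) plus ATP (1.25 mM final); secreted IL-1B measured by AlphaLISA after 16 hr, decreased signal indicating inhibition.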
HT1080 IDH1KD tx – HT-1080 IDH1 knockdown cell toxicity (counter line). HT-1080 IDH1 knockdown viability, ATP luminescence, 48 h. Potency, µM (top dose mostly 46.1 µM), without a hit: at the top dose activity, negative = toxicity, usual class: cytotoxic. actives 2% (n = 360,000). AID 686971;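 further: potency means the concentration at half of the fitted maximal effect; 0% = DMSO wells and -100% = cell-free medium wells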
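Cytotoxicity counter-line: IDH1KD HT-1080, 48 h, CellTiter-Glo. Curves classed by r2, magnitude and activity.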
HT1080-NT tox – kills 2HG-producing HT-1080-NT fibrosarcoma cells | actives 1.6% (n = 360,000) | HT-1080-NT fibrosarcoma viability, CellTiter-Glo ATP luminescence, 48 h | AID 686970 | Potency, µM (top dose mostly 46.1 µM), for the others: at the highest dose activity, negative = less viability, actives largely listed as cytotoxic;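 further: NT is the 2HG producing partner of a matched IDH1 knockdown line; potency means the concentration at half of the fitted maximal effect; 0% = DMSO-treated cells and -100% = media-only wells without cells; nearly all actives have a fitted effect of over 55% in size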
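Compounds were tested in concentration-response format on HT-1080-NT cells for 48 hours at 37 degrees C. Cell viability came from CellTiter-Glo luminescence; curves were classified by r2, response magnitude and activity.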
TDP1 cell CPT – growth inhibition of DT40 Tdp1-/-;hTDP1 cells with camptothecin (screen for TDP1 inhibitors); chicken DT40 Tdp1-/-;hTDP1 cells + 20 nM CPT, ATP luminescence, 48 h; Potency, µM (top dose mostly 46.2 µM), for inactives: at the highest dose activity change, negative = growth inhibition, most hits filed as inhibitors; actives 12% (n = 420,000); further: potency means the concentration at half of the fitted maximal effect; nearly all actives have a fitted effect of over 55% in size
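Chicken DT40 Tdp1-/- cells complemented with human TDP1, 400 cells/well, exposed to compounds plus 20 nM camptothecin for at least 48 h at 37 C; viability read as ATP content by CellTiter-Glo luminescence.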
ALOX12 inh – blocks human arachidonate 12S-lipoxygenase | P18054 | purified 12hLO, xylenol orange hydroperoxide absorbance | Potency, µM (highest dose often 108 µM), without a hit: at the top dose activity change, negative = inhibition, actives largely listed as inhibitors | actives 1.1% (n = 580,000) | AID 1671190; further: potency means the concentration at half of the fitted maximal effect
Target sequence (P18054 whole entry, looked up): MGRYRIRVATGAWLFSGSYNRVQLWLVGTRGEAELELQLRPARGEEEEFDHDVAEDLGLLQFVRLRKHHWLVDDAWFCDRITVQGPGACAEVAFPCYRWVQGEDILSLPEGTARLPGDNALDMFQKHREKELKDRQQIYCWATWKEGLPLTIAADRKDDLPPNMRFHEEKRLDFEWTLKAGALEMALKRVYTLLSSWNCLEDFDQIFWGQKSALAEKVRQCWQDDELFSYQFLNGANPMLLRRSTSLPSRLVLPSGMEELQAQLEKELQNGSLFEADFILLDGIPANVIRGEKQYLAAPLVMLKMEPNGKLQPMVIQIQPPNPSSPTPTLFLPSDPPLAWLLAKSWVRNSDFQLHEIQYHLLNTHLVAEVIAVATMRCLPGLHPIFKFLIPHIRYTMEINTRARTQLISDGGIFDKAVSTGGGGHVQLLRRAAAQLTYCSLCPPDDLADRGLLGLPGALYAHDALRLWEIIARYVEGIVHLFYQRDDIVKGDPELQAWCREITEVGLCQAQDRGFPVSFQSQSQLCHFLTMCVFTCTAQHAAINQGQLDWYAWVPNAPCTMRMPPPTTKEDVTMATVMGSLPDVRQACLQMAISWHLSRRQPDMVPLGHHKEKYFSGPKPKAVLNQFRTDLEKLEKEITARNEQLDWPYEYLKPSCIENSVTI
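Purified human 12hLO (150 nM final) in 25 mM Hepes, 0.01% Triton X-100, pH 7.0 was preincubated 15 min at room temperature with compound. Then 40 uM arachidonic acid was added, 30 min. Hydroperoxide was read by Fe-XO absorbance ratio 573/405 nm.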
DT40 TDP1 no CPT – qHTS for Inhibitors of human tyrosyl-DNA phosphodiesterase 1 (TDP1): qHTS in cells in absence of CPT; DT40 Tdp1-/- hTDP1 cells, no CPT, ATP luminescence, 48 h; Potency, µM (highest dose often 46.2 µM), for the others: at the top dose activity change, negative = growth inhibition, hits mostly inhibitors; actives 15% (n = 420,000); further: potency means the concentration at half of the fitted maximal effect; nearly all actives have a fitted effect of over 55% in size
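Chicken DT40 Tdp1-/- cells complemented with human TDP1, screened without camptothecin (DMSO vehicle only), 400 cells/well. Compounds pin-transferred, cells incubated at 37 °C for at least 48 hr. Growth read as ATP-dependent luminescence (CellTiter-Glo, 30 min at RT).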
* hit, by the source's call; [ ] = remark or other dose. Many of the other results were omitted from the sample, so hits are more common in it than they were. Unless noted, the call rests on the fitted dose curve; in most records, active means well fitted curve in the direction sought with a large enough effect; inconclusive means small, poorly fitted or top-dose-only effect, or another doubt; inactive means no such curve, though single readings can be large; an effect the other way counts as inactive or inconclusive. Unless noted, on the % scale 0 is the no-effect control and ±100 the full control effect.

For CC(O)CNS(=O)(=O)c1ccc(Oc2ccc(S(=O)(=O)NCC(C)O)cc2)cc1 (centres undefined) the results were ALOX12 inh -15.3%.
Screening COc1ccc(Oc2nc3c(c(=O)n(C)c(=O)n3C)n2Cc2ccc(Cl)cc2Cl)cc1 returned TDP1 cell CPT inconclusive, ALOX12 inh -21.2% and DT40 TDP1 no CPT 20.6µM*.
Screening O=C(CSc1nnnn1C1CCCCC1)N1CCOCC1 returned IL-1B inflam inh -19.6, HT1080 IDH1KD tx 9.9%, HT1080-NT tox 17.5%, TDP1 cell CPT inconclusive, ALOX12 inh 1.0% and DT40 TDP1 no CPT -10.9%.
`CCc1ccccc1N(C)C(=O)c1cc2c(s1)-c1c(C)cccc1OC2` gave TDP1 cell CPT 23.1µM*, ALOX12 inh -12.0% and DT40 TDP1 no CPT 23.1µM*.
`CC1CCN(C(=O)CSc2nnc(-c3ccc(S(=O)(=O)N4CCOCC4)cc3)n2C)CC1` gave IL-1B inflam inh 16.3, HT1080 IDH1KD tx 16.3%, HT1080-NT tox 1.2%, TDP1 cell CPT -23.2%, ALOX12 inh 2.5% and DT40 TDP1 no CPT -11.8%.
Screening C=CCC[C@@H](Cc1ccc(F)cc1)C(=O)OC[C@@H](C)NC(=O)[C@@H](CC=C)CC(=O)N[C@H](CO)Cc1ccccc1 returned IL-1B inflam inh inconclusive, HT1080 IDH1KD tx -18.5%, HT1080-NT tox -13.4%, TDP1 cell CPT 14.6µM*, ALOX12 inh -11.0% and DT40 TDP1 no CPT inconclusive.
For O=C(CN1C(=O)NC2(CCCC2)C1=O)Nc1cccc2cccnc12 the results were ALOX12 inh 5.8%.
For C=CCC[C@@H](Cc1ccc(F)cc1)C(=O)OCCNC(=O)[C@@H](CC=C)CC(=O)N[C@H](CO)Cc1ccccc1 the results were IL-1B inflam inh 2.5, HT1080 IDH1KD tx -4.1%, HT1080-NT tox -12.8%, TDP1 cell CPT 20.6µM*, ALOX12 inh -8.8% and DT40 TDP1 no CPT inconclusive.
`O=c1oc2ccccc2c(N2CCCC2)c1[N+](=O)[O-]` gave IL-1B inflam inh -4.2, HT1080 IDH1KD tx -0.3%, HT1080-NT tox 13.4%, TDP1 cell CPT -18.1%, ALOX12 inh 1.6% and DT40 TDP1 no CPT -29.6%.
COc1nc(C(=O)NC2(c3ccccc3)CCC2)cc2ccccc12 was read as ALOX12 inh -12.5%.
Screening COc1cccc(/C=C/c2ccc3cccc([N+](=O)[O-])c3n2)c1 returned ALOX12 inh 7.5%.
Screening C=CC[C@H](CC(=O)N(CCO)Cc1ccccc1)C(=O)N[C@H](COC(=O)[C@@H](CC=C)Cc1ccc(F)cc1)Cc1c[nH]c2ccccc12 returned IL-1B inflam inh -55.8*, HT1080 IDH1KD tx 20.6µM*, HT1080-NT tox inconclusive, TDP1 cell CPT inconclusive, ALOX12 inh -29.3% and DT40 TDP1 no CPT inconclusive.
CCCN1C(=O)C(O)(CC(=O)c2ccc(OC)c(OC)c2)c2ccccc21 (centres undefined) was read as TDP1 cell CPT inconclusive, ALOX12 inh -2.3% and DT40 TDP1 no CPT 16.4µM*.
`CC(=O)Nc1ccc(C(=O)Nc2ccc3c(c2)N(C2CCCC2)C(=O)c2ccccc2S3)cc1` gave TDP1 cell CPT 20.6µM*, ALOX12 inh -17.0% and DT40 TDP1 no CPT 16.4µM*.
For CC1=C/C(=N/Nc2nc3ccccc3[nH]2)CC1 the results were ALOX12 inh -48.0%.
Screening COc1cccc(-c2cnc3c(NC=O)cc(-c4ccccc4Oc4ccccc4)cn23)c1 returned IL-1B inflam inh 11.3, HT1080 IDH1KD tx inconclusive, HT1080-NT tox inconclusive, TDP1 cell CPT inconclusive, ALOX12 inh -17.4% and DT40 TDP1 no CPT inconclusive.
For Cc1ccccc1P(=O)(c1ccccc1)c1ccccc1C the results were IL-1B inflam inh 3.7, HT1080 IDH1KD tx -20.4%, HT1080-NT tox -0.1%, TDP1 cell CPT inconclusive, ALOX12 inh 1.7% and DT40 TDP1 no CPT 18.4µM*.
For C=CC[C@@H](CC(=O)N(CCO)Cc1ccccc1)C(=O)N[C@H](COC(=O)[C@@H](CC=C)Cc1ccc(F)cc1)Cc1c[nH]c2ccccc12 the results were IL-1B inflam inh 0.0, HT1080 IDH1KD tx inconclusive, HT1080-NT tox inconclusive, TDP1 cell CPT inconclusive, ALOX12 inh inconclusive and DT40 TDP1 no CPT inconclusive.
COc1cc(Cl)ccc1OC1(C)CCN(Cc2ccc(-c3ccccn3)cc2)C1 (centres undefined) was read as IL-1B inflam inh -12.9, HT1080 IDH1KD tx inconclusive, HT1080-NT tox 16.4µM*, TDP1 cell CPT inconclusive, ALOX12 inh inconclusive and DT40 TDP1 no CPT 14.6µM*.
For CCN(CC)S(=O)(=O)c1cccc(-c2n[nH]c(=S)n2CC(C)C)c1 the results were IL-1B inflam inh 34.9, HT1080 IDH1KD tx -2.9%, HT1080-NT tox 2.5%, TDP1 cell CPT -15.6%, ALOX12 inh 31.6µM* and DT40 TDP1 no CPT inconclusive.
COc1ccc(CNC(=O)C2CCCN(c3ncnc4c3nc3n4CCCCC3)C2)cc1 (centres undefined) was read as IL-1B inflam inh 69.6, HT1080 IDH1KD tx 0.7%, HT1080-NT tox 12.1%, TDP1 cell CPT 18.4µM* and DT40 TDP1 no CPT inconclusive.
Screening CCC1=C(OC(=O)N(CC)CC)N2C(=O)OC(=NCCc3c[nH]c4ccccc34)[C@]2(Cc2ccccc2)[C@H]2C1=CC[C@H]1C(=O)N(C)C(=O)[C@H]12 returned IL-1B inflam inh -52.5*, HT1080 IDH1KD tx -7.0%, HT1080-NT tox -27.5%, TDP1 cell CPT inconclusive, ALOX12 inh -0.6% and DT40 TDP1 no CPT inconclusive.
For O=C(CCN1CCC(c2ccccc2)C1)c1cccs1 (centres undefined) the results were IL-1B inflam inh -15.4, HT1080 IDH1KD tx 3.98µM*, HT1080-NT tox inconclusive, TDP1 cell CPT 1.84µM*, ALOX12 inh inconclusive and DT40 TDP1 no CPT 2.59µM*.
For CC(C)n1c(SCc2nc3ccccc3o2)nc2ccccc2c1=O the results were ALOX12 inh -2.4%.
Screening Cc1cc(C)c2c(N)c(C(=O)c3ccccc3Cl)sc2n1 returned IL-1B inflam inh -9.3, HT1080 IDH1KD tx -8.7%, HT1080-NT tox -7.9%, TDP1 cell CPT -29.2%, ALOX12 inh 10.5% and DT40 TDP1 no CPT inconclusive.

From PubChem
